# Target: Glucose transporter (Leishmania mexicana) (UniProt O61059)
# Assay: ST_JUDE_LEISH: Cytotoxicity at 2uM final concentration against transgenic Leishmania Mexicana promastigotes LmGT2 that are glucose transport deficient and complemented with the L. Mexicana glucose transporter 2. Activity is measured by DNA content using SYBR green in vitro
# Format: functional
row,SMILES,inhibition [%]
1,CC(Sc1nc(-c2ccccc2)c(-c2ccccc2)o1)C(=O)NC1CC1 (stereo unspecified),0.3
2,O=C(Cc1ccc(-n2cnnn2)cc1)N(Cc1cncn1Cc1cccc(C(F)(F)F)c1)CC1CC1,1.66
3,CN1CCCc2ccc(NC(=O)Nc3ccc(Cl)c(Cl)c3)cc2C1,-1.33
4,COc1ccc(CNC2Cc3ccccc3C2)cc1-c1ccc(S(=O)(=O)NCc2cccnc2)s1,0.3
5,CN(C)CCOc1cc(NC(=O)Nc2ccc(Cl)cc2C(F)(F)F)ccc1I,-3.2
6,Oc1ccccc1CCNC1CCc2ccccc2C1 (stereo unspecified),6.05
7,CCCCOc1cc2c(cc1OCC)C(C=Cc1ccc(Cl)cc1Cl)=NCC2,10.2
8,ON=C1CCc2cc(-c3[nH]c(-c4cccc(OCCNCc5ccc(F)cc5)c4)nc3-c3ccncc3)ccc21,10.8
9,O=C1Nc2cccc3c2C1(CCCCCN1CCC(c2c[nH]c4ccncc24)CC1)CCC3 (stereo unspecified),-0.95
10,O=S(=O)(NCCN1CCCC1)c1ccc(-c2cccc(CNC3Cc4ccccc4C3)c2)cc1F,3.93
11,O=C(c1ccccc1)N1CCC[C@](CCCN2CCN(c3ccccc3O)CC2)(c2ccc(Cl)c(Cl)c2)C1,5.99
12,CCCCCN1CCCN(Cc2cccc(NC(=O)c3ccc4ccccc4c3)c2)CC1,4.95
13,Cc1n[nH]c2cc(F)c(-c3cc(OC[C@@H](N)Cc4ccccc4)cnc3-c3ccoc3)cc12,6.42
14,COc1cc(CC2c3cc(O)c(Cl)cc3CCN2C)c(OC)cc1C (stereo unspecified),5.31
15,COc1ccccc1CCNc1nc(C)cc(N[C@@H](Cc2ccccc2)C(=O)NCc2cccs2)n1,0.42
16,CN(c1ccc2c(c1)nc(NCc1ccccc1)n2C)c1ccnc(Nc2ccc(CS(C)(=O)=O)cc2)n1,3.22

# Reference: ChEMBL document CHEMBL3433997, “St. Jude Leishmania screening dataset” (2016)
